For 65 molecules, inhibition results are on record in PubChem BioAssay AID778 (Sanford-Burnham Center for Chemical Genomics, 2007).

Among all 96,000 compounds or so, about 20,000 (21%) were called active. Not all results are given here. Values without a mark were called inactive.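 How the source made its calls: active means CYP2C19 inhibition above a set limit at 5 µM in the primary screen (cut at about 50% in these data); inactive means the rest.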

This test deals with Cytochrome P450 2C19 (Homo sapiens) (UniProt P33261). Kind of test: blockers of cytochrome P450 2C19 activity – biochemical, luminescence, ADME assay, primary screen (AID 778).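 Further: plate controls were negative control wells for no effect and 2.5 mM tranylcypromine positive control for full effect.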 Particulars: CYP2C19 Supersomes, luciferin-H EGE luminescence, 30 min; at 5 µM; hits give high values.
Sequence of Cytochrome P450 2C19 (Homo sapiens) (P33261 whole entry, looked up): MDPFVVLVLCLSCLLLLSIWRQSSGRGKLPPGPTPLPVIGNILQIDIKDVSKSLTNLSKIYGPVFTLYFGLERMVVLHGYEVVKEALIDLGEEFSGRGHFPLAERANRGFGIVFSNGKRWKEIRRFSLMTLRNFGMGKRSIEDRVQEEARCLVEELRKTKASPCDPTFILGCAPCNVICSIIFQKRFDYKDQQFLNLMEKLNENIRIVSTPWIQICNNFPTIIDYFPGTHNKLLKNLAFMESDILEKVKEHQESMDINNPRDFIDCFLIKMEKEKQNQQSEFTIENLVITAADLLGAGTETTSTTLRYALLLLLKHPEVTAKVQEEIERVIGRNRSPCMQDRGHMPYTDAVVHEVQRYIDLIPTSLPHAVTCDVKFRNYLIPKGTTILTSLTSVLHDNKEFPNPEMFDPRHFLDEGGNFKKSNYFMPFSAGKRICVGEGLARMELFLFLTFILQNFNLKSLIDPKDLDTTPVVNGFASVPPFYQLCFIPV
Take `O=C(O)CN1C(=O)CC(Cc2ccccc2)C1=O` (stereo not given): the inhibition (commonly the relative decrease from the control value, in per cent) was -1%.
Regarding `Cc1noc(C)c1C(=O)NC(C)c1ccc2c(c1)OCO2` (stereo not given), the inhibition is 64.5% (active).
For the molecule `COc1cccc(-n2c(Cc3cc(=O)[nH]c(=O)[nH]3)nnc2SCC(=O)Nc2ccccc2)c1`, the inhibition was -8.7%.
The same measure for `CCCCCOC(=O)c1ccc(N2C(=O)C3C4C=CC(C4)C3C2=O)cc1` (stereo not given): -13.5%.
With `COc1ccc(CNC(=O)c2cc3c(=O)n4ccccc4nc3n(CC3CCCO3)c2=N)cc1` (stereo not given), the inhibition is 6.2%.
As for `CC(=O)Cc1nsc(NC(=O)c2csc3c2CCCC3)n1`, the inhibition was 42.6%.
The same measure for `CCCCNC(=O)c1onc(CSc2cccc(OC)c2)c1C(=O)O`: 12.9%; for `CN(C)C(CNC(=O)CCCOc1ccccc1)c1ccco1` (stereo not given): 84.2% (active).
On to `COc1ccc(C(=O)Nc2ccccc2C(=O)N/N=C/c2ccc(O)c(OC)c2)cc1`, for which the inhibition is 87.2% (active).
Take `Cn1c(SCC(=O)NC2CCCCC2)nnc1-c1cc2ccccc2o1`: the inhibition was 44.2%.
With `COc1cc(C(O)c2nc3ccccc3n2C)cc(OC)c1OC` (stereo not given), the inhibition was 46.5%.
Regarding `COC(=O)[C@@H](NC(=O)NCc1cccc(OC)c1)C(C)C`, the inhibition is 5.8%.
The value for `CCOc1ccccc1NC(=O)CCN1CCN(S(=O)(=O)c2ccc(OC)cc2)CC1` was 68.5% (active).
For the molecule `CCOC(=O)N1CCN(C(=O)Cc2ccc(-n3c(=S)[nH]c4ccccc4c3=O)cc2)CC1`, the inhibition was 17.9%.
With `CC(C)(C)c1cc(=O)n2c(nc3ccccc32)[nH]1`, the inhibition is 12.3%.
Take `O=C(NC1CCCCC1)c1ccc(CNc2c(N3CCOCC3)c(=O)c2=O)cc1`: the inhibition was 9.7%.
For `Cc1cc(C(=O)COC(=O)CCCN2C(=O)c3ccccc3C2=O)c(C)n1C`, the inhibition was -0.8%.
In the case of `Cc1ccc(C)c(S(=O)(=O)n2cnc3ccccc32)c1`, the inhibition is -11.2%.
The value for `Cn1c(=O)c2c(nc(SCC(=O)Nc3ccccc3N3CCCCC3)n2C)n(C)c1=O` was 86.6% (active); that for `O=C(OC(C(=O)NC1CCCC1)c1ccc(F)cc1)c1ccno1` (stereo not given) was 8.1%.
On to `Oc1c(C(c2cccs2)N2CCN(c3ccc(F)cc3)CC2)sc2ncnn12` (stereo not given), for which the inhibition is 87.6% (active).
As to `CCOC(=O)c1[nH]c2c(c1C)C(=O)CC(c1ccc(N(C)C)cc1)C2` (stereo not given), the inhibition is 6.7%.
In the case of `CCOC(=O)N1CCC(C(N)=O)CC1`, the inhibition is 5.4%.
The same measure for `COc1ccc(S(=O)(=O)NC(CC(=O)NCc2ccccc2OC)c2ccco2)cc1` (stereo not given): 38.2%; for `O=C(Cn1nnc(-c2ccc3c(c2)OCO3)n1)NCc1ccco1`: 0.8%.
For `CN1CCN(CC(=O)Nc2sc3c(c2C#N)CCC(C(C)(C)C)C3)CC1` (stereo not given), the inhibition is 26.1%.
On to `COC(=O)C(NC(=O)c1ccc(OC)cc1)(Nc1ncc(S(=O)(=O)c2ccc([N+](=O)[O-])cc2)s1)C(F)(F)F` (stereo not given), for which the inhibition is 33.8%.
For the molecule `Cc1ccc(C)n1-c1ccncc1`, the inhibition is 56.5% (active).
With `Cc1cc(/C=N/n2cnnc2)c(C)n1-c1cccc(C(=O)O)c1`, the inhibition is 24.9%.
`COc1ccccc1CNC(=O)C1CCCN(S(=O)(=O)c2cccc3cccnc23)C1` (stereo not given): the inhibition is 16%.
On to `CC(Nc1nc(N2CCCC2)nc2ccccc12)c1ccccc1` (stereo not given), for which the inhibition is 15.5%.
The value for `COC(=O)c1[nH]c2ccccc2c1NC(=O)CN1CCCc2ccccc21` was 26%; that for `O=c1[nH]c(-c2cccs2)nc2ccccc12` was 1.4%.
Regarding `CC(C)Cc1cc(C(=O)Nc2cc(Br)ccc2O)no1`, the inhibition was -2.9%.
As for `CSCC[C@H](NC(=O)NCc1cccs1)C(=O)O`, the inhibition is -4.9%.
The value for `O=C(Cn1c(=S)nc2ccccn21)N1CCc2ccccc2C1` was 23.6%.
The same measure for `Cc1cccc(NC(=O)c2ccc3ccccc3n2)n1`: 22.7%; for `O=C(Cn1cc(-c2nnnn2-c2ccc(Cl)cc2)c(=O)c2ccccc21)c1ccccc1`: -16.7%.
Turning to `CC(C)(CNCC(O)c1ccccc1)N1CCOCC1` (stereo not given), the inhibition was -1.1%.
The same measure for `CN1CCN(CC(=O)C23CC4CC(CC(C4)C2)C3)CC1`: 12%; for `Cc1ccc(NC(=O)N2CCC(O)(c3cccnc3)CC2)cc1`: 2.2%.
Take `Cc1ccc(Nc2nc(CSc3nnnn3-c3ccccc3)cc(=O)[nH]2)cc1`: the inhibition was 16.7%.
With `COc1ccc(NC(=O)CN(C)S(=O)(=O)c2ccccc2)cc1OC`, the inhibition was 25.7%.
Consider `O=C(Oc1ccccc1)Oc1ccc2c(c1)oc(=O)c1ccccc12`, for which the inhibition is -10.9%.
For the molecule `O=C1CCCCC(=O)c2ccccc2N1`, the inhibition was 12.2%.
As to `O=C(O)c1ccc(-n2cccc2)cc1O`, the inhibition is 5.6%.
As for `Cc1ccc(NC(=S)NC2CCCC2)cc1`, the inhibition was 54.5% (active).
With `CCc1c(-c2ccccc2)nc(N)c(C#N)c1-c1cccs1`, the inhibition is 2.8%.
Take `COc1cc(C2C(C(=O)Nc3ccc(F)cc3)=C(C)Nc3nc(CCCO)nn32)cc(OC)c1OC` (stereo not given): the inhibition is 11.1%.
Consider `O=S(=O)(c1cccc(-c2nnc(SC(F)F)n2-c2ccccc2)c1)N1CCCCC1`, for which the inhibition is 41.6%.
As for `Cc1oc(CC(C)C)c(CN2CCCC2)c1C(=O)O`, the inhibition is -15.6%.
The same measure for `FC(F)(F)c1cnc(Oc2ccccc2-c2nnc(-c3ccc(Cl)cc3)o2)c(Cl)c1`: 66.1% (active); for `Cc1nn(-c2ccccc2)c(C)c1C(=O)OCC(=O)NC(=O)NC1CCCCC1`: 28.3%.
The value for `Cc1cc(C(C)(C)C)oc1C(=O)N(CC(=O)NC1CCCC1)Cc1ccc(Cl)cc1` was -5.1%.
`COc1cc(C(=S)N2CCOCC2)cc(OC)c1OC(=O)c1cc([N+](=O)[O-])cc([N+](=O)[O-])c1`: the inhibition is -1.3%.
For the molecule `COc1ccc(C(=O)/C=C/Nc2ccccn2)cc1`, the inhibition was 46.4%.
In the case of `FC(F)(F)c1cc(-c2ccco2)nc(NCc2ccc(Cl)cc2)n1`, the inhibition is 57% (active).
For `C=CCn1c(=N)n(CC(O)COc2ccc(OC)cc2)c2ccccc21` (stereo not given), the inhibition is 12.4%.
As to `O=C(CC1(O)C(=O)N(CN2CCOCC2)c2ccccc21)c1ccccc1` (stereo not given), the inhibition is 12.7%.
Regarding `CC(=O)c1cc(-c2ccccc2)[nH]c1N1CCCC1`, the inhibition is 10.4%.
Turning to `O=C(NCc1ccco1)C1CCCN(S(=O)(=O)c2cnc[nH]2)C1` (stereo not given), the inhibition is 55.3% (active).
Turning to `CCN(CC)C(=O)CSc1nc2ccccc2n1CC(=O)N1CCN(c2ccccc2OC)CC1`, the inhibition is 27%.
The same measure for `COc1ccc(/C=N/Nc2nc3ccccc3o2)cc1OC`: -0.5%; for `COc1ccc(OC)c2c(N)c(C#N)c(C(F)(F)C(F)(F)F)nc12`: -11.1%.
For the molecule `Fc1ccc(-c2nnc(CSc3nnc(-c4ccc5c(c4)OCO5)o3)o2)cc1`, the inhibition is -7.5%.
